Compound activity as filed in PubChem BioAssay.
SMARCA2 act = SMARCA2 (BRM) function activators, primary screen, cell-based, luminescence, high throughput. 370,000 compounds, 1% hits. activation, % at 9.1 µM. MG213 cells, MMTV-luciferase reporter, dexamethasone, overnight; in the data active means activation above about 7.8%;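 further: 0% = vehicle wells and 100% = reference activator wells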
bovine MsrA act = bovine MsrA enzyme activators, primary screen, biochemical, absorbance, HTS | 360,000 compounds, 0.3% hits | purified bovine MsrA, absorbance read-out | AID 602163, 2012 | Methionine sulfoxide reductase A (Bos taurus) | activation, % at 10.6 µM; in the data active means activation above about 7.5%;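 further: 0% = vehicle and 100% = reference activator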
KLK7 zymogen act = proKLK7 zymogen activators, primary screen, biochemical, fluorescence intensity; AID 652039, 2013; 370,000 compounds, 0.9% hits; purified proKLK7, EDANS-DABCYL substrate fluorescence; 100% is mature enzyme control, 0% vehicle; Kallikrein-7 (Homo sapiens), P49862; activation, % at 7 µM;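 active means activation above the mean of all tested compounds plus 3 SD, computed per campaign excluding outliers beyond control limits, cut at about 13% in these data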
Target sequence (P49862 whole entry, looked up): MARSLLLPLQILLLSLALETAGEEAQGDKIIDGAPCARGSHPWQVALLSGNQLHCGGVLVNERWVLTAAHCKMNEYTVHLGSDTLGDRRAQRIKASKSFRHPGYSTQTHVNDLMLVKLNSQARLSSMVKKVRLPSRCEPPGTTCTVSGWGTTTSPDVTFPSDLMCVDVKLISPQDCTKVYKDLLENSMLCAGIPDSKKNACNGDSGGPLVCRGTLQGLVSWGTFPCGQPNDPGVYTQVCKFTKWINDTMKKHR
MsrA inh = bovine MsrA enzyme inhibitors, primary screen, biochemical, absorbance, HTS. purified bovine MsrA, absorbance read-out. inhibition, % at 15.5 µM. 360,000 compounds, 0.75% hits; in the data active means inhibition above about 4.5%;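 further: 0% = vehicle wells with enzyme and 100% = reference inhibitor wells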
proKLK7 act conf = proKLK7 zymogen activators, confirmation, biochemical, fluorescence intensity, triplicate. shares compounds with KLK7 zymogen act. purified proKLK7, EDANS-DABCYL substrate fluorescence; scaled: vehicle 0, mature enzyme 100. activation, % at 7 µM. 3,200 compounds, 68% hits;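 active means activation, as change over the incubation, above the mean of all tested compounds plus 3 SD, cut at about 13% in these data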
EDANS-DABCYL int = EDANS-DABCYL substrate optical interference, artefact control for kallikrein-7 zymogen activator project, biochemical, fluorescence intensity, high throughput. AID 686952, 2013. activation, % at 7 µM. shares compounds with KLK7 zymogen act. no enzyme, 4 h; solvent 0%, active enzyme control 100%. 3,200 compounds, 80% hits;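 active means activation above the all-compound mean plus 3 SD, ignoring values outside control-based bounds, cut at about 4.8% in these data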;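 further: value is the 4 h activation minus the activation read at time zero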
EDANS interf = counter-screen for kallikrein-7 activators: EDANS-DABCYL interference, dose response. EDANS-DABCYL peptide fluorescence interference, no enzyme. EC50, µM. shares compounds with KLK7 zymogen act. 250 compounds, 20% hits;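 active means compounds that raise the fluorescence signal in this interference counterscreen, with EC50 at or below 10 µM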;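 further: intact quenched peptide substrate alone read at 355 nm excitation and 520 nm emission; signal is fluorescence gain from T0 to T4 after four hours at room temperature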
* marks the source's active call; other numbers are inactive results; x = not tested or not shown. A selection: hits, their analogues and other compounds. The true share with any hit is near 2.8%.

SMILES	SMARCA2 act	bovine MsrA act	KLK7 zymogen act	MsrA inh	proKLK7 act conf	EDANS-DABCYL int	others
COc1ccc(COc2cc(-c3cccc(OC)c3)nc3ccc(NC(=O)c4ccc(N(C)C)cc4)cc23)cc1	x	-2.2	x	x	x	x
CC(C)CCNC(=O)COc1ccc2c(c1)C(=O)CC(C)(C)O2	4.8	-11.5	39.5*	1.3	34.8*	46.7*
Cc1ccccc1-c1cccc2c3c([nH]c12)[C@@H]1C[C@H]2[C@@H](C(=O)N1CC3)[C@H](C)ON2C	-1.2	x	-24.3	-0.7	x	x
Cc1cccc(S(=O)(=O)NC(=O)C2(C)CCN2C(=O)Cc2cccs2)c1 (stereo not given)	-6.6	-1.8	0.8	1.9	x	x
CCN(CC)c1ccc2ccc(=O)oc2c1	1.0	-3.8	11.4	2.0	x	x
COc1cccc(CN2C(=O)c3cccc(N)c3C2=O)c1	-0.8	-10.9	14.6*	-0.4	76.0*	79.2*
CCN1CCN(Cc2c(O)c(Cl)cc3c(C)cc(=O)oc23)CC1	2.5	0.1	70.7*	2.5	81.3*	79.6*
O=C1NCCN1CCN1C(=O)c2ccccc2NC1c1ccccc1 (stereo not given)	-0.3	-1.3	20.4*	1.3	29.9*	33.0*
CCOc1ccc(NC(=O)C(=O)NCC2CCCN2CC)cc1 (stereo not given)	1.0	-4.6	-0.6	0.6	x	x
COc1cc2ccccc2cc1C(=O)OCC(=O)N1CCOCC1	-0.2	0.1	15.4*	0.3	22.4*	18.7*	EDANS interf=>69.5
N#Cc1cnn2c3c(cnc12)C(=O)N1CCc2ccccc2C1C3 (stereo not given)	-0.1	-2.4	76.6*	-0.3	-181.5	-138.0
CCC(C)(C)n1nnnc1CN(Cc1ccco1)Cc1cc2cc3c(cc2[nH]c1=O)OCO3	x	-5.8	x	x	x	x
O=C(COC(=O)c1cc(Cl)ccc1O)NNC(=O)c1ccc([N+](=O)[O-])cc1	0.2	-2.4	98.9*	0.3	159.7*	155.2*
CN(CCC1CCCCO1)C(=O)c1cc(COc2ccc(F)cc2F)on1 (stereo not given)	-1.3	-11.9	0.2	-0.4	x	x
N#C/C(=C\c1cccn1S(=O)(=O)c1cccc(C#N)c1)S(=O)(=O)c1ccc(F)cc1	-2.5	-1.9	0.2	1.0	x	x
CC1Nc2ccccc2C(=O)N1NS(C)(=O)=O (stereo not given)	-4.1	-2.3	61.1*	-1.1	26.0*	21.8*
CN(C)c1ccc(NC(=S)Nc2ccc3c(c2)c(=O)n(C)n3-c2ccc(C(C)(C)C)cc2)cc1	-1.8	-0.8	0.6	1.4	x	x
CN(Cc1cnc2nc(N)nc(N)c2n1)c1ccc(C(=O)NC(CCC(=O)O)C(=O)O)c2ccccc12 (stereo not given)	-4.2	-9.7	19.0*	2.1	2.2	3.4
COc1cccc(/C=N/NC(=S)Nc2cccnc2)c1	2.1	-1.7	1.0	2.8	x	x
CC(=O)Nc1cc(-c2ccccc2Cl)cn2c(-c3ccc(S(C)(=O)=O)cc3)cnc12	-3.1	0.3	-24.3	0.8	x	x
CC(=O)Nc1c(-c2ccc(F)cc2)nc2ncccn12	-1.8	x	12.1	x	x	x
O=C(Cn1nnc2ccccc21)NC1CCCCC1	-0.1	-0.9	0.0	-0.7	x	x
Cc1ccc(C2Nc3ccccc3C(=O)N2CCCN2CCOCC2)cc1 (stereo not given)	-3.1	-8.2	23.5*	-0.6	1.4	1.6
COCCNc1cc(C)nc2c(-c3ccccc3OC)c(C)nn12	-2.2	-3.8	0.2	2.3	x	x
Cc1cc(-c2ccccc2)[nH]c(=O)c1C#N	5.1	-5.5	-14.4	3.8	x	x
COc1ccccc1Cc1c(-c2ccc(F)cc2)nc2cc(C)c(Br)c(C)n12	1.3	-2.3	0.0	1.6	x	x
CNc1ccc(-c2cccc(CO)c2)cn1	1.8	-1.9	20.0*	0.5	23.9*	16.2*	EDANS interf=>69.5
CC(=O)N1CCc2c(sc(NC(=O)C3CC3)c2-c2nc3ccccc3s2)C1	1.4	-3.4	-3.1	0.3	x	x
